TDP1 cell noCPT: qHTS for Inhibitors of human tyrosyl-DNA phosphodiesterase 1 (TDP1): qHTS in cells in absence of CPT; DT40 Tdp1-/- hTDP1 cells, no CPT, ATP luminescence, 48 h; AID 686978, 2013; 15% of 420,000 active; Potency, µM (series often up to 46.2 µM), for inactives: at the highest dose activity change, negative = growth inhibition, hits mostly inhibitors; also: potency is read from the fitted curve at half-maximal effect; nearly all actives have a fitted effect of over 55% in size
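DT40 Tdp1-/-;hTDP1 cells, no CPT (DMSO vehicle only), 400 cells/well; compounds pin-transferred; ≥48 hr, 37 °C; CellTiter-Glo 30 min RT dark, luminescence read.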
TDP1 cell CPT: growth inhibition of DT40 Tdp1-/-;hTDP1 cells with camptothecin (screen for TDP1 inhibitors) | chicken DT40 Tdp1-/-;hTDP1 cells + 20 nM CPT, ATP luminescence, 48 h | Potency, µM (doses to about 46.2 µM), inactives show at the highest dose activity change, negative = growth inhibition, usual class: inhibitors | 12% of 420,000 active | AID 686979; also: potency is read from the fitted curve at half-maximal effect; nearly all actives have a fitted effect of over 55% in size
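Cell growth measured by CellTiter-Glo luminescence after a minimum 48 h, 37 C compound exposure with 20 nM CPT in Tdp1-knockout DT40 cells stably expressing hTDP1, seeded 400/well; qHTS titration format.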
ELG1 repair inh: inhibitors of ELG1-dependent DNA repair in HEK293T cells | HEK293T ELG1-luciferase reporter, luminescence, 16 h; DNA damage induced by 5-fluorouridine | 2.3% of 330,000 active | Potency, µM (series often up to 46.1 µM), inactives show top-dose activity change, negative = inhibition, hits mostly inhibitors; also: potency is read from the fitted curve at half-maximal effect; nearly all actives have a fitted effect of over 55% in size
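Quantitative HTS, concentration-response format. 2,000 cells/well co-treated with 5-fluorouridine and compound, 16 hr in 5% CO2 at 37 °C; ONE-Glo luminescence read after 30 min.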
VP16 counter: Gal4-VP16 reporter inhibition counter-screen. 3.5% of 310,000 active. Potency, µM (series often up to 53.6 µM), inactives show at the top dose activity, negative = inhibition, usual class: inhibitors. Drosophila S2 Gal4-VP16 UAS-luciferase, luminescence, 20 h. AID 2546;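 also: Gal4-VP16 expression switched on by copper sulfate through the metallothionein promoter; potency is read from the fitted curve at half-maximal effect; nearly all actives have a fitted effect of over 50% in size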
RORgamma inh: blocks mouse ROR gamma transcriptional activity | Drosophila S2 Gal4-RORgamma UAS-luciferase reporter, 20 h | Potency, µM (highest dose often 53.6 µM), for inactives: at the highest dose activity change, negative = inhibition, hits mostly inhibitors | 5.4% of 310,000 active; also: potency is read from the fitted curve at half-maximal effect; nearly all actives have a fitted effect of over 60% in size
Target sequence (P51450 whole entry, looked up, the tested form may be a part): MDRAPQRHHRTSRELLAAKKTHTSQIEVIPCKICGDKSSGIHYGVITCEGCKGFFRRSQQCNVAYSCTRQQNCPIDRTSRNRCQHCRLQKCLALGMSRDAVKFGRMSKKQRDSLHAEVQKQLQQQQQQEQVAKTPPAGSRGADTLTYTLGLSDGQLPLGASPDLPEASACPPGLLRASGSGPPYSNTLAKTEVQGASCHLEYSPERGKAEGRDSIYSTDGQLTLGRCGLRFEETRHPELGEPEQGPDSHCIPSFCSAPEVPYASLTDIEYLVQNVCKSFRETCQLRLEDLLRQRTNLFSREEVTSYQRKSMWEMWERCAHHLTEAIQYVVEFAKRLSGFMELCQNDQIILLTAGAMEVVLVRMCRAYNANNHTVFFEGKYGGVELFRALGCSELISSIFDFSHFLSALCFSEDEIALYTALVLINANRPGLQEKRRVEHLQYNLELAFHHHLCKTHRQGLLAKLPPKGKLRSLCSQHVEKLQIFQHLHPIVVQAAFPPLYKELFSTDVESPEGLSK
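Schneider cells (Drosophila), stable Gal4 DBD–ROR gamma + UAS-luc; 1 hr cmpd preincubation; Cu2+ induction 700 uM final; 20 hr ambient; luminescence.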
IL1B secr inh: inhibitors of inflammasome signaling (IL-1 beta secretion); THP-1 LPS/ATP IL-1B secretion, AlphaLISA, 16 h; active compounds read low; 4.7% of 360,000 active; activity change, % at 57.5 µM; AID 743279; in the data active = activity change below about -50%; inconclusive = mostly about -30% to -49%
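THP-1 cells pretreated 1 hr with compounds (up to 57.5 uM final), then stimulated with LPS (250 ng/mL final) plus ATP (1.25 mM final); secreted IL-1B measured by AlphaLISA after 16 hr, decreased signal indicating inhibition.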
Starred values were filed as active, the others as inactive; ? = inconclusive; . = not tested or not shown; ! = a repeat was not active; [ ] = dose if it differs, or a comment. Rows were chosen to be rich in hits. Some 21% of all compounds tested hit in one or more screens of this group. Unless noted, calls follow the shape of the dose curve; as a rule, active = well fitted curve in the direction sought with a large enough effect; inconclusive = small, poorly fitted or top-dose-only effect, or another doubt; inactive = no such curve, though single readings can be large; an effect the other way counts as inactive or inconclusive. % is scaled to controls: 0 for no effect and ±100 for the full control effect.

SMILES	TDP1 cell noCPT	TDP1 cell CPT	ELG1 repair inh	VP16 counter	RORgamma inh	IL1B secr inh
O=C(CSc1nc(-c2ccccc2)no1)N1CCCCC1	3.7µM*	?	.	.	.	.
CCOc1c(CC2C(=O)Nc3ccc(Br)cc32)cccc1OC (stereo not drawn)	16µM*	?	.	.	.	.
CCCOc1ccc(CCC(=O)N/N=C/c2ccncc2)cc1	?	26µM*	9%	?	-27%	46
COc1ccccc1-c1cc(C2CC2)nc(N)c1C#N	-8%	-8%	?	13%	40%	43
CCOC(=O)C1CCCN(S(=O)(=O)c2ccc3c(c2)CCCN3C(C)=O)C1 (stereo not drawn)	18µM*	?	.	.	.	.
CCOC(=O)c1c(C)n(-c2ccccc2)c2ccc(OC(=O)c3c(F)cccc3F)cc12	-7%	-9%	.	.	.	.
CC(C)(C)OC(=O)N1CCC(c2c(C(=O)N3CCN(C(=O)c4ccco4)CC3)cnn2-c2cccc(Cl)c2)CC1	?	?	-1%	9%	-2%	-17
CCC(Sc1nc2ccccc2o1)C(=O)Nc1nnc(C)s1 (stereo not drawn)	?	?	-5%	?	13µM*	36
CCCN1CNc2c(c(=O)[nH]c(=S)n2CCc2ccc(OC)cc2)C1	-18%	7%	.	.	.	.
CCOC(=O)c1csc(NC(=O)CN2CCOCC2)n1	-12%	-1%	?	1%	5%	16
CN(C)c1ccc(C=Cc2ccnc3ccccc23)cc1N	10µM*	10µM*	.	.	.	-1
COc1ccc(-c2nc(NC(=O)c3cc(C(C)(C)C)nn3C)sc2C)cc1	21µM*	?	8.2µM*	-11%	?	-24
O=C(CSc1nnc(-c2ccc(Cl)cc2)o1)N1CCc2ccccc21	0%	5%	.	.	.	.
O=C1c2oc3ccccc3c(=O)c2C(c2cccc(Br)c2)N1c1ccccn1 (stereo not drawn)	16µM*	?	.	.	.	.
CCOc1ccccc1NC(=O)CSc1cn[nH]n1	-6%	-1%	2%	.	.	-91*
CC(C)[C@@H](C(=O)NCc1ccco1)N1C(=O)N2CCc3c([nH]c4ccccc34)[C@@]2(C)C1=O	?	?	-3%	1%	8%	6
COc1cccc(NC(=O)CN2C(=O)NC(C)(CC(C)C)C2=O)c1 (stereo not drawn)	-4%	4%	17%	-1%	11%	-1
CCS(=O)(=O)N1Cc2ccccc2CC1C(=O)Nc1nc2ccc(C)cc2s1 (stereo not drawn)	?	?	0%	?	1.3µM*	0
CC(=O)c1c(C)oc2ccc(N(C(=O)Oc3ccccc3)S(=O)(=O)c3ccc(Br)cc3)cc12	22%	-8%	.	.	.	.
COc1ccccc1OCc1nnc(SCC(=O)Nc2ccc(C)cc2)n1C	?	-18%	6%	-9%	0%	11
CSc1ccc(S(=O)(=O)Nc2ccc3c(c2)NC(=O)CC3)cc1	23µM*	?	8.2µM*	?	-6%	16
O=S1(=O)CCO[C@H]2Cc3ccccc3[C@H]2N1Cc1ccccc1Br	23µM*	?	-12%	-4%	7%	-1
Cc1ccc(NC(=O)c2c(C)oc3ncn(CC(C)C)c(=O)c23)nc1	9.2µM*	13µM*	.	.	.	.
CC(=O)Oc1cc(OC(C)=O)c2c(c1)OC(c1ccc(OC(C)=O)c(OC(C)=O)c1)C(OC(C)=O)C2 (stereo not drawn)	?	?	.	16µM*!	0%	.
COC(=O)c1ccc(C(NC(=O)OCc2ccccc2)/C(=C/[C@@H](C)C(=O)NCc2ccc(-c3ccccc3)cc2)c2cccnc2)cc1 (stereo partly drawn)	.	.	.	2%	9%	.
SMILES	TDP1 cell noCPT	TDP1 cell CPT	ELG1 repair inh	VP16 counter	RORgamma inh	IL1B secr inh
COc1ccc(Cc2c(-c3ccc(C)cc3)nc3c4ccccc4ccn23)c(C)c1	?	?	.	.	.	-18
COc1cc(C(=O)N2CCN(C(=O)c3cc(-c4ccc(Br)cc4)n[nH]3)CC2)cc(OC)c1OC	26µM*	21µM*	-10%	-5%	29%	-10
Cc1cc(C)c(-c2csc(NC(=O)c3n[nH]c(=O)c4ccccc34)n2)c(C)c1	4.1µM*	9.2µM*	8%	?	?	24
Cc1cccc(Cn2c(SCc3ccc(C(=O)NC4CCCCC4)cc3)nc3ccncc32)c1	-19%	-9%	.	.	.	.
O=C(CSc1nnnn1-c1cccc(F)c1)NC1CC1	-1%	-29%	10%	.	.	13
Cc1cc(C(F)(F)F)nn1CC(=O)NNC(=S)Nc1cccc(Cl)c1	5%	2%	-1%	?	11µM*	10
COc1ccc(NS(=O)(=O)c2cc(NC(=O)c3ccc(=O)[nH]c3)ccc2N2CCCC2)cc1	7.3µM*	4.1µM*	5%	-1%	-9%	73
Cc1ccc(S(=O)(=O)N2CCN(C(=O)COC(=O)CCOc3ccccc3C)CC2)c(C)c1	1%	0%	?	.	.	11
Cc1ccc(NS(=O)(=O)c2ccc(C)c(C(=O)Nc3ccc(S(=O)(=O)Nc4onc(C)c4C)cc3)c2)cc1	-5%	-11%	.	.	.	4
O=C(Cn1c(=O)nc(-c2ccccc2)c2ccccc21)NCCc1ccc(Cl)cc1	-24%	-6%	.	.	.	.
CC(C)N(C(=O)[C@H]1C[C@H](CC(=O)NCc2cccc(C(F)(F)F)c2)C(=O)N2CCc3c([nH]c4cc(-c5ccco5)ccc34)[C@]12C)C(C)C	?	?	-22%	.	.	-67*
Cc1ccc(-c2noc(-c3cccnc3N(C)Cc3ccc(Cl)cc3)n2)cc1	-17%	-18%	.	.	.	.
COCCN(CC(=O)NCc1ccc2c(c1)OCO2)C(=O)CCC(=O)Nc1nccs1	-1%	-2%	0%	-3%	5%	2
Cc1c(C(=O)NN2CCOCC2)nn(-c2ccc(Cl)cc2Cl)c1-c1ccc(I)cc1	1%	-4%	.	1%	-12%	.
COc1ccc(NC(=O)CSC2=Nc3ccccc3C3=NC(CCC(=O)NCc4ccc(F)cc4)C(=O)N23)cc1Cl (stereo not drawn)	15µM*	?	.	.	.	.
c1cc(OCC2CO2)cc(OCC2CO2)c1 (stereo not drawn)	.	.	.	-1%	-17%	.
COc1ccc(-c2cc3nccc(-c4cc(Cl)c(C)cc4O)n3n2)cc1	-17%	-6%	.	.	.	.
COc1ccc(-c2ccc(CN3C(CC(C)C)C(=O)N(Cc4cn(CC5CCCCC5)nn4)CCS3(=O)=O)cc2)cc1OC (stereo not drawn)	21µM*	23µM*	.	.	.	-11
S=c1[nH]nc(-c2cccnc2)n1/N=C/C=C/c1ccco1	11%	-5%	-7%	-1%	-37%	21
NC(=O)[C@@H]1CCCN1C(=O)CCN1Cc2ccccc2OC(c2ccccc2F)C1 (stereo partly drawn)	-8%	14%[9.04 µM]	.	.	.	.
CCOC(=O)C1CCN(Cc2cnc(Oc3ccc(C(C)(C)C)cc3)s2)CC1	21µM*	?	9%	-17%	24%	47
Clc1ccc(-c2cn3cc(Cl)ccc3n2)cc1	-11%	-2%	?	13µM*	10µM*	11

Bioassay records from PubChem.
